Results from PubChem BioAssay.
Unmarked numbers belong to inactive results. How the calls were made is not given here.

The compounds below were run against Pantothenate synthetase (Mycobacterium tuberculosis (strain ATCC 25618 / H37Rv)) (UniProt P9WIL5) (assay: Coupled enzyme confirmation of inhibitors against recombinant Mtb PanC (AID 375;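 further: 0% = full reaction with vehicle and 100% = no enzyme background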)). Settings: coupled enzyme assay; at 10 µM, stronger effect = higher value.
Pantothenate synthetase (Mycobacterium tuberculosis (strain ATCC 25618 / H37Rv)), sequence (P9WIL5 whole entry, looked up): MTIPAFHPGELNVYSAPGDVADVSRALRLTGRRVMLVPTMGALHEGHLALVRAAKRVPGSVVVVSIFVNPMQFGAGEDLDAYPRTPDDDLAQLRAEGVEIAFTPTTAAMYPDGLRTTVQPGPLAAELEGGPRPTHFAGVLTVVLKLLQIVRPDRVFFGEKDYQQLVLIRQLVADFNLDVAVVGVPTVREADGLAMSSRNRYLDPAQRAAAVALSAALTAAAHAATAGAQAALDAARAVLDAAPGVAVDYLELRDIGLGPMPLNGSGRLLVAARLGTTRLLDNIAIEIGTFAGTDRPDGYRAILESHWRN

**Q.** With `CC1CCCCC1NC(=O)Cn1nnc(-c2ccc(Cl)cc2)n1` (stereo not given) as the compound, how does the inhibition read?
**A.** The inhibition was 1%.

**Q.** Which inhibition does the source give for `Cc1ccc(-c2ccc(=O)n(CC(=O)NCCCN3CCCCC3C)n2)cc1` (stereo not given) here?
**A.** Its inhibition is 0%.

**Q.** `COC(=O)c1c(NC(=O)c2ccc(S(=O)(=O)N3CCOCC3)cc2)sc2c1CCN(C)C2` was tested. Which inhibition did it give?
**A.** The inhibition was 0%.

**Q.** For `CCc1nnc(SCC(=O)NC2CCCCC2)nc1CC`, which inhibition is on record?
**A.** Its inhibition is 1%.

**Q.** How did the inhibition turn out when `Cc1ccc2cc(CN(CC(C)C)C(=O)C3CCCO3)c(=O)[nH]c2c1` (stereo not given) was run?
**A.** Its inhibition is 0%.

**Q.** For `Cn1c(=O)cc(OCCCC(=O)Nc2ccc3c(c2)OCCO3)c2ccccc21`, which inhibition is on record?
**A.** The inhibition was 1%.

**Q.** `CC(C)Sc1nc(N2CCCC2)c2c(c1C#N)CC(C)(C)OC2` was tested. Which inhibition did it give?
**A.** The inhibition was 0%.

**Q.** How did the inhibition turn out when `COC(=O)c1sc(NC(=O)COc2ccccc2OC)nc1C` was run?
**A.** Its inhibition is 0%.

**Q.** With `COc1nc(Oc2ccc(=O)n(C)n2)nc(N(C)C)n1` as the compound, how does the inhibition read?
**A.** Its inhibition is 4%.

**Q.** For `O=C1NC(Nc2ccccn2)(C(F)(F)F)C(=O)N1c1ccc(F)cc1` (stereo not given), which inhibition is on record?
**A.** The inhibition was 0%.

**Q.** For `CC1CCCCN1CCNC(=O)c1ccc2c(=O)n(CCc3ccccc3)c(=O)[nH]c2c1` (stereo not given), which inhibition is on record?
**A.** The inhibition was 0%.

**Q.** `COc1cccc(OC)c1C(=O)n1nc(C)cc1C` was tested. Which inhibition did it give?
**A.** The inhibition was 6%.

**Q.** With `Cc1ccc2ncnc(NCCCN3CCOCC3)c2c1` as the compound, how does the inhibition read?
**A.** The inhibition was 1%.

**Q.** Which inhibition does the source give for `O=C(c1ccc(Br)cc1)N1CCN(S(=O)(=O)c2ccccc2)CC1` here?
**A.** The inhibition was 0%.

**Q.** For `Cc1cc(C)c(C#N)c(SCc2[nH]nc3c2C(c2ccccc2)C(C#N)=C(N)O3)n1` (stereo not given), which inhibition is on record?
**A.** Its inhibition is 0%.

**Q.** For `CCn1c(SCC(N)=O)nc2c1c(=O)n(C)c(=O)n2C`, which inhibition is on record?
**A.** Its inhibition is 0%.

**Q.** For `COc1ccccc1Oc1ccc(S(=O)(=O)N2CCOCC2)cc1S(=O)(=O)N1CCOCC1`, which inhibition is on record?
**A.** The inhibition was 0%.

**Q.** For `Cc1c(NC(=O)C(C)OC(=O)c2cc3c4ccccc4n(C)c3s2)c(=O)n(-c2ccccc2)n1C` (stereo not given), which inhibition is on record?
**A.** Its inhibition is 0%.

**Q.** Which inhibition does the source give for `COc1cccc(-n2c(SCC(=O)Nc3cc(C)on3)nc3c([nH]c4ccccc43)c2=O)c1` here?
**A.** Its inhibition is 2%.

**Q.** Which inhibition does the source give for `CC1(C(=O)CSc2nc3ccccc3s2)CCC(=O)O1` (stereo not given) here?
**A.** The inhibition was 0%.

**Q.** For `COc1cccc(-c2nc3n(n2)C(c2ccccc2Cl)C(C(N)=O)=C(C)N3)c1` (stereo not given), which inhibition is on record?
**A.** Its inhibition is 0%.

**Q.** For `Cc1cc(NC(=O)CSc2nc3ccsc3c(=O)n2NC(=O)c2ccccc2)no1`, which inhibition is on record?
**A.** The inhibition was 1%.

**Q.** For `OCCN1CCN(CC(O)COc2ccc3ccccc3c2)CC1` (stereo not given), which inhibition is on record?
**A.** Its inhibition is 0%.

**Q.** How did the inhibition turn out when `CN(C)CCNC(=O)c1ccc(COCC(F)(F)F)cc1` was run?
**A.** The inhibition was 0%.

**Q.** Which inhibition does the source give for `CCCCC(=O)O[C@H]1CC[C@H]2[C@@H]3CCc4cc(O)ccc4[C@H]3CC[C@]12C` here?
**A.** Its inhibition is 6%.

**Q.** For `O=C(CCCn1c(=O)[nH]c2ccsc2c1=O)N1CCN(c2ccccn2)CC1`, which inhibition is on record?
**A.** Its inhibition is 3%.

**Q.** `C=C(C)c1cccc(C(C)(C)NC(=O)Nc2ncccn2)c1` was tested. Which inhibition did it give?
**A.** The inhibition was 0%.

**Q.** Which inhibition does the source give for `Cc1ccccc1-n1nnc2c(=O)oc3ccccc3c21` here?
**A.** The inhibition was 0%.

**Q.** For `CN(CC(=O)NCCC1=CCCCC1)S(=O)(=O)c1ccc2c(c1)CCC(=O)N2`, which inhibition is on record?
**A.** Its inhibition is 0%.

**Q.** `COCCN(CC(=O)NCc1ccccc1)C(=O)CCC(=O)Nc1ccccn1` was tested. Which inhibition did it give?
**A.** Its inhibition is 0%.

**Q.** For `CCN(CC)CCN1C(=O)C(O)=C(C(=O)c2cccs2)C1c1ccccn1` (stereo not given), which inhibition is on record?
**A.** The inhibition was 0%.

**Q.** How did the inhibition turn out when `O=C(NCc1ccco1)C1Cc2ccccc2CN1S(=O)(=O)c1ccccc1F` (stereo not given) was run?
**A.** The inhibition was 1%.

**Q.** How did the inhibition turn out when `O=C(c1ccco1)N(Cc1cc2ccccc2[nH]c1=O)C1CCCCC1` was run?
**A.** The inhibition was 0%.

**Q.** How did the inhibition turn out when `CC(C)(Oc1ccc(CCNC(=O)c2ccc(Cl)cc2)cc1)C(=O)O` was run?
**A.** Its inhibition is 0%.

**Q.** How did the inhibition turn out when `COC(=O)c1cc2oc(C)cc2n1CC(=O)N(C)c1ccccc1` was run?
**A.** Its inhibition is 0%.

**Q.** With `COCCn1nnnc1C(c1cc2cc(OC)ccc2[nH]c1=O)N1CCC(Cc2ccccc2)CC1` (stereo not given) as the compound, how does the inhibition read?
**A.** The inhibition was 3%.

**Q.** `COc1ccc2nc(NC(=O)C(NS(=O)(=O)c3cccs3)C(C)C)sc2c1` (stereo not given) was tested. Which inhibition did it give?
**A.** The inhibition was 0%.

**Q.** `COc1ccc(CC(=O)NCc2ccccc2)cc1S(=O)(=O)N1CCOCC1` was tested. Which inhibition did it give?
**A.** The inhibition was 0%.

**Q.** How did the inhibition turn out when `Nc1c(C(=O)NCCc2ccccc2)nnn1Cc1ccccc1` was run?
**A.** Its inhibition is 0%.

**Q.** How did the inhibition turn out when `Cc1cc(C)c2c(n1)nn1c(C3CC3)cc(C(F)(F)F)nc21` was run?
**A.** The inhibition was 5%.
